Consider 19 compounds from the supplement of paper PMC6518042.

The assay deals with Pectobacterium parmentieri SCC3193. The assay is described as follows: DuctApe activity index (growth/respiration on compound as sole nutrient source, blank-subtracted) (activity index (0-3)); higher = stronger utilization of the compound, active = 3 or more. The conditions noted are these: nutrient role (plate category): carbon. The protocol:
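Biolog Phenotype Microarray plates PM1, PM2A (carbon), PM3 (nitrogen) and PM4 (phosphorus/sulfur) inoculated with P. parmentieri SCC3193 in M9-C minimal salts medium with Biolog dye A, and read in the OmniLog for 46 h. Each well was tested in triplicate and the experiment was run twice. DuctApe computed a blank-subtracted activity index (AV, 0-3) from the mean curves; growth is positive at AV >= 3 and negative at AV <= 2.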
Consider `CO[C@@H]1O[C@H](CO)[C@@H](O)[C@H](O)[C@H]1O` [b-Methyl-D-Glucoside], for which the DuctApe activity index was 3 (active).

Take `OCC(O)CO` [Glycerol]: the DuctApe activity index is 3 (active). Then `CC(O)CO` (centres undefined) [1,2-Propanediol], with 0 (inactive); and `O=CC(=O)O` [Glyoxylic acid], with 0 (inactive); and `COC(=O)CCC(=O)O` [Mono-Methylsuccinate], with 2 (inactive). The value for `OC[C@H]1O[C@@H](O[C@H]2[C@H](O)[C@@H](O)[C@H](O[C@H]3[C@H](O)[C@H](O)[C@H](O[C@@H]4[C@H](O)[C@H](O)[C@H](O)O[C@@H]4CO)O[C@@H]3CO)O[C@@H]2CO)[C@@H](O)[C@@H](O)[C@@H]1O` [Mannan] was 0 (inactive); that for `O=C(O)C[C@@H](O)C(=O)O` [D-Malic acid] was 0 (inactive).

Turning to `O=C(O)CC(O)(CC(=O)O)C(=O)O` [Citric acid], the DuctApe activity index is 2 (inactive).

For the compound `OC[C@H]1OC(O)[C@H](O)[C@@H](O)[C@H]1O` (stereo partly drawn) [D-Galactose], the DuctApe activity index is 3 (active).

Consider `O=C[C@H](O)[C@@H](O)[C@H](O)[C@H](O)CO[C@@H]1O[C@H](CO)[C@@H](O)[C@H](O)[C@H]1O` [Gentiobiose], for which the DuctApe activity index is 3 (active).

As to `CC(O)C(C)O` (centres undefined) [2,3-Butanediol], the DuctApe activity index was 0 (inactive). Turning to `OC[C@H]1O[C@@](CO)(O[C@H]2O[C@H](CO)[C@@H](O)[C@H](O)[C@H]2O)[C@@H](O[C@H]2O[C@H](CO)[C@@H](O)[C@H](O)[C@H]2O)[C@@H]1O` [D-Melezitose], the DuctApe activity index was 0 (inactive). Then `C/C=C/C=C/C(=O)O` [Sorbic acid], with 0 (inactive); and `OC1OC[C@@H](O)[C@H](O)[C@H]1O` (stereo partly drawn) [D-Xylose], with 3 (active).

For `OC[C@H]1O[C@@H](Oc2ccc(O)cc2)[C@H](O)[C@@H](O)[C@@H]1O` [Arbutin], the DuctApe activity index is 3 (active). As to `O=C(CO)[C@@H](O)[C@H](O)[C@H](O)CO[C@H]1O[C@H](CO)[C@@H](O)[C@H](O)[C@H]1O` [Palatinose], the DuctApe activity index is 0 (inactive).

For the compound `CO[C@H]1O[C@H](CO)[C@@H](O)[C@H](O)[C@H]1O` [a-Methyl-D-Glucoside], the DuctApe activity index was 0 (inactive).

Consider `OC[C@@H]1OC(O)[C@@H](O)[C@H](O)[C@H]1O` (stereo partly drawn) [L-Glucose], for which the DuctApe activity index is 0 (inactive). The value for `O=C(O)[C@]1(O)C[C@@H](O)[C@@H](O)[C@H](O)C1` [Quinic acid] was 0 (inactive).
